Compounds with a hit are over-represented: about 13% of the library has one in this group of screens.
USP28 block = blocks human USP28 ubiquitin-rhodamine cleavage. purified USP28, Ub-rhodamine cleavage fluorescence, 30 min. Q96RU2. 3% of 47,000 active. inhibition, % at 25 µM
USP30 block = human USP30 deubiquitinase inhibition; Q70CQ3; purified USP30, Ub-rhodamine cleavage fluorescence; inhibition, % at 25 µM; 5.3% of 47,000 active; AID 1645860
Target sequence (Q70CQ3 whole entry, looked up): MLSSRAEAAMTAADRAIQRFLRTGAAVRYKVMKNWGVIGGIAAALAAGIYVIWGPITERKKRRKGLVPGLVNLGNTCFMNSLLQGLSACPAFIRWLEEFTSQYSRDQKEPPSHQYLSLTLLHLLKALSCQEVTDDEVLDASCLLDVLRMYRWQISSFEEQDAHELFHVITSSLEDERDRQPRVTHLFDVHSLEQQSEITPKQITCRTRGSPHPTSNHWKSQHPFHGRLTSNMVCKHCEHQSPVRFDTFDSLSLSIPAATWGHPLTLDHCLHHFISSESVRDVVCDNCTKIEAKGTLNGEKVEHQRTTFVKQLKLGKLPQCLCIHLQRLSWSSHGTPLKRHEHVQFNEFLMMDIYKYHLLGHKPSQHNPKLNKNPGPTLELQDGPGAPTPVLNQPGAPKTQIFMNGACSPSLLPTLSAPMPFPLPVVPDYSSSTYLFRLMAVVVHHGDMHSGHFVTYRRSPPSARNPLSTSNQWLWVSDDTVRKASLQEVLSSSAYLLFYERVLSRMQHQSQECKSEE
USP17 inh = blocks human USP17 ubiquitin-rhodamine cleavage; AID 1645855; 6.5% of 47,000 active; inhibition, % at 50 µM; A8MUK1; purified USP17, Ub-rhodamine cleavage fluorescence, 3 h
USP10 inh = human USP10 deubiquitinase inhibition; Q14694; purified USP10, Ub-rhodamine fluorescence, 60 min; inhibition, % at 20 µM; 1.1% of 47,000 active; AID 1645856
USP8 inh = human USP8 deubiquitinase inhibition. P40818. purified USP8, Ub-rhodamine cleavage fluorescence, 30 min. inhibition, % at 20 µM. 4.2% of 47,000 active. AID 1645853
Active calls of the source: *. Rule as the data show it: active = inhibition above about 30%; inactive = the rest.

CN(C1CCCCC1)S(=O)(=O)N1CCCC(C(=O)NCc2cccc(Cl)c2)C1 (stereo not drawn) was read as USP28 block 24.8, USP30 block 42.1*, USP17 inh 24.6, USP10 inh 8.9 and USP8 inh 11.3.
`O=C(c1ccccc1)N1C[C@H]2CCN(S(=O)(=O)c3cccc(Cl)c3)C[C@H]21` gave USP28 block 1.7, USP30 block 3.6, USP17 inh -0.9, USP10 inh -0.8 and USP8 inh 0.6.
`COc1ccccc1CNC(=O)CCC(=O)Nc1ccc2nc(N3CCN(C)CC3)cc(C)c2c1` gave USP28 block -1.5, USP30 block -21.5, USP17 inh -8.2, USP10 inh -2.3 and USP8 inh -5.4.
Screening CC1CSc2ccc(S(=O)(=O)Nc3ccc(C(C)C)cc3)cc2NC1=O (stereo not drawn) returned USP28 block 11.9, USP30 block 8.0, USP17 inh -0.1, USP10 inh 12.2 and USP8 inh 0.1.
Screening C=C[C@]1(C)C=C2C(=O)[C@]3(O)OC(=O)[C@@]4(CCCC(C)(C)[C@H]34)[C@@]2(O)CC1 returned USP28 block 24.5, USP30 block 25.1, USP17 inh 69.3*, USP10 inh 18.9 and USP8 inh 20.5.
Screening Cc1nn(-c2ccc(Cl)cc2)c2[nH]c(=O)c(CNCCN(C)C)cc12 returned USP28 block -30.8, USP30 block -95.3, USP17 inh 0.3, USP10 inh -8.6 and USP8 inh 53.4*.
Screening COc1c(O)c(O)c2c(=O)cc(-c3ccc(O)cc3)oc2c1OC returned USP28 block 40.3*, USP30 block 13.2, USP17 inh 67.2*, USP10 inh 13.8 and USP8 inh 19.7.
CCOc1ccc(-c2nc(NC(=O)c3cnccn3)sc2C)cc1 was read as USP28 block 5.0, USP30 block -7.0, USP17 inh -16.9, USP10 inh -2.2 and USP8 inh -2.7.
Screening C(=C\c1nc(-c2cccc(-c3ccn[nH]3)c2)no1)/c1ccco1 returned USP28 block -29.7, USP30 block -177.5, USP17 inh -4.9, USP10 inh -13.4 and USP8 inh 35.4*.
For Cn1cc(CN2CCc3c(nc(-c4cccnc4)[nH]c3=O)C2)c2ccccc21 the results were USP28 block -2.2, USP30 block -18.6, USP17 inh -0.1, USP10 inh -3.2 and USP8 inh 8.7.
For CC(C(=O)Nc1ccc([N+](=O)[O-])cc1Cl)N1CCN(C(c2ccccc2)c2ccccc2)CC1 (stereo not drawn) the results were USP28 block -3.9, USP30 block -0.9, USP17 inh -10.5, USP10 inh 2.4 and USP8 inh -21.2.
For Cc1cccc(N2CCN(C(=O)Cn3c(=O)[nH]c4ccccc4c3=O)CC2)c1C the results were USP28 block 5.0, USP30 block 12.8, USP17 inh -0.3, USP10 inh 1.9 and USP8 inh -2.8.
Screening O=C(COC(=O)C1CCCN1S(=O)(=O)c1ccc(Cl)cc1)Nc1ccc2c(c1)OCO2 (stereo not drawn) returned USP28 block 30.0, USP30 block 33.1*, USP17 inh 22.4, USP10 inh 8.2 and USP8 inh 19.8.
Cc1nc2cccnc2n1C1CCN(C(=O)c2cc3cc(Cl)ccc3[nH]2)C1 (stereo not drawn) was read as USP28 block 41.5*, USP30 block 53.8*, USP17 inh 31.4*, USP10 inh -4.7 and USP8 inh -12.7.
For CC(C)CC1NC(=O)C2(CCN(C(=O)NCc3ccccc3)CC2)NC1=O (stereo not drawn) the results were USP28 block 1.1, USP30 block -0.2, USP17 inh -5.1, USP10 inh 2.1 and USP8 inh 1.2.
Screening Cc1nn(-c2ccc(F)cc2)cc1-c1noc(C(=O)NCc2ccccn2)n1 returned USP28 block 20.6, USP30 block 85.3*, USP10 inh 4.5 and USP8 inh 34.5*.
Screening O=C(Nc1cnc(N2CCCC2)nc1)c1ccccc1Br returned USP28 block 6.4, USP30 block 5.1, USP17 inh 0.0, USP10 inh -0.9 and USP8 inh 2.0.
For O=C(c1cccs1)N1CCN(CC2CC3C=CC2C3)CC1 (stereo not drawn) the results were USP28 block 1.0, USP30 block 5.2, USP17 inh 9.4, USP10 inh -0.7 and USP8 inh 11.4.
Screening COc1ccc(NC(=O)CCc2nc3ccccc3c(=O)[nH]2)cc1 returned USP28 block -13.0, USP30 block -46.1, USP17 inh -22.1, USP10 inh -3.3 and USP8 inh -25.9.
`O=C(COC(=O)c1cc2ccccc2cc1O)NCCc1ccccc1` gave USP28 block 16.5, USP30 block -0.8, USP17 inh 0.3, USP10 inh 14.6 and USP8 inh 42.2*.
`O=C(CCn1c(=O)c2ccccc2n(Cc2cccc(Cl)c2)c1=O)NCc1ccccc1Cl` gave USP28 block -2.8, USP30 block 20.8, USP17 inh 12.3, USP10 inh 12.4 and USP8 inh 19.8.
N#Cc1ccc(NC(=O)c2ccc(S(=O)(=O)N3CCCCC3)cc2)cc1 was read as USP28 block 25.9, USP30 block 53.9*, USP17 inh 17.4, USP10 inh 13.5 and USP8 inh 19.5.
O=C(NC1CCCCC1)C1CC(=O)N(c2cccc(-c3noc(-c4cccs4)n3)c2)C1 (stereo not drawn) was read as USP17 inh 38.8*, USP10 inh -1.6 and USP8 inh -4.1.
`Cc1ncoc1C(=O)N1CCCCC1c1ncc(Cc2ccc(Cl)cc2)o1` (stereo not drawn) gave USP28 block -9.6, USP30 block -9.0, USP17 inh -37.7, USP10 inh -0.8 and USP8 inh -39.7.
`COc1ccc(C)cc1NC(=O)CSc1nnc2c3ccccc3nc(-c3ccco3)n12` gave USP28 block 1.6, USP30 block -9.6, USP17 inh 10.5, USP10 inh -0.9 and USP8 inh -7.7.
Screening Cc1cccc(CNC(=O)c2cnc3sc4c(n3c2=O)CCCC4)c1 returned USP28 block 7.1, USP30 block 36.9*, USP17 inh 15.6, USP10 inh 7.7 and USP8 inh 1.9.
Screening COc1ccc(CNC(=O)Cn2c(=O)c3c(ncn3C3CCCC3)n(Cc3ccccc3)c2=O)cc1 returned USP28 block 3.5, USP30 block -5.1, USP17 inh 42.8*, USP10 inh -6.7 and USP8 inh 28.3.
`Cn1cccc1C(=O)Nc1cnn(-c2ncc(N3CCCC3)cn2)c1` gave USP28 block -17.4, USP30 block -108.9, USP17 inh 31.4*, USP10 inh -3.2 and USP8 inh -7.2.
Screening CC(=O)N1CCCC(Cc2nccnc2-c2ccn[nH]2)C1 (stereo not drawn) returned USP28 block 1.0, USP30 block 1.4, USP17 inh -12.1, USP10 inh -1.4 and USP8 inh -72.2.
Screening CCCCC/C=C/C(O)C(O)/C=C/c1ccc(Cl)c(O)c1CO (stereo not drawn) returned USP28 block 6.2, USP30 block -63.7, USP17 inh 30.9*, USP10 inh -8.3 and USP8 inh -77.5.
Screening O=C(Cc1noc(-c2ccccc2)n1)Nc1ccccc1 returned USP28 block -24.4, USP30 block -132.2, USP17 inh -12.6, USP10 inh -8.3 and USP8 inh 12.9.
